Source: the supplement of paper PMC9135407
Structures can show the parent of a compound that is named as a salt.

The molecules below were run on primary human hepatic stellate cells (donor 1) (assay: PSMB2 reference mRNA level vs DMSO (fold); higher = more PSMB2 expression). Settings: 48 h.
Experimental: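 Secondary qRT-PCR screen in primary human HSCs (donor 1), 384-well plates, with compounds dispensed in quadruplicate and incubated for 48 h. Cells-to-CT lysates were used for multiplexed TaqMan qPCR of ACTA2 or COL1A1 with PSMB2 as reference. Fold changes versus DMSO come from a linear model (Ct_gene ~ Ct_PSMB2 + plate + chemical). A hit is defined as COL1A1 and ACTA2 FC <0.5 (FDR <0.05) with PSMB2 between 0.2 and 2.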
With `COc1ccc2[nH]cc(C3=CCNCC3)c2c1` (33.3333 µM) the “PSMB2 reference mRNA level” value was 1.01.
For `CO[C@H]1CC[C@@H](O[C@H]2C[C@H]([C@]3(C)CC[C@]4(C[C@H](O)[C@@H](C)[C@@H]([C@@H](C)/C=C(\C)C(=O)[C@H](C)C[C@H](C)C(=O)O)O4)O3)O[C@]3(O[C@@H]([C@H]4O[C@@](O)(CO)[C@H](C)C[C@@H]4C)C[C@@H]3C)[C@@H]2C)O[C@@H]1C` [Nanchangmycin] (11.1 µM), the “PSMB2 reference mRNA level” value was 0.936.
For `C[C@]12CC[C@H](O)C[C@H]1CC[C@@H]1[C@@H]2CC[C@]2(C)[C@@H](C3=CC(=O)OC3)CC[C@]12O` [Digitoxigenin] (33.3333 µM), the “PSMB2 reference mRNA level” value was 0.954.
With `CC1=C(CC/C(C)=C/CCC2=CC[C@H](C3=CC(=O)O[C@H]3O)O[C@H]2O)C(C)(C)CCC1` [Manoalide] (40 µM) the “PSMB2 reference mRNA level” value was 1.84.
In the case of `CC[C@H]1CN2CCc3cc(OC)c(OC)cc3[C@@H]2C[C@@H]1C[C@H]1NCCc2cc(OC)c(OC)cc21` [Emetine] (12.0333 µM), the “PSMB2 reference mRNA level” value is reported as 0.628.
`C[C@@H]1O[C@@H](O[C@H]2C[C@@H](O)[C@]3(CO)[C@H]4[C@H](O)C[C@]5(C)[C@@H](C6=CC(=O)OC6)CC[C@]5(O)[C@@H]4CC[C@]3(O)C2)[C@H](O)[C@H](O)[C@H]1O` [Ouabain] (33.3333 µM) was tested, and the “PSMB2 reference mRNA level” value was 1.24.
For `CN1[C@@H]2CC[C@H]1C[C@@H](OC(c1ccc(F)cc1)c1ccc(F)cc1)C2` [3 α-Bis-(4-fluorophenyl) methoxytropane hydrochloride] (33.3333 µM), the “PSMB2 reference mRNA level” value was 0.247.
`Fc1cc(F)c2c(c1)[C@H]1C=CC[C@H]1C(c1cccnc1)N2` (some centres undefined) [Golgicide A] (33.3333 µM) was tested, and the “PSMB2 reference mRNA level” value was 0.431.
For `CN(C(=O)Cc1ccc(Cl)c(Cl)c1)[C@H](CN1CCCC1)c1ccccc1` [ICI-199,441 hydrochloride] (33.3333 µM), the “PSMB2 reference mRNA level” value was 0.128.
`CC(C(=O)OC1CC2CCC(C1)N2C)c1ccc(Br)cc1` (centres undefined) [PG-9 maleate] (33.3333 µM) was tested, and the “PSMB2 reference mRNA level” value was 1.01.
`O=c1[nH]c2ccccc2n1C1CCN(CCCC(c2ccc(F)cc2)c2ccc(F)cc2)CC1` [Pimozide] (33.3333 µM) was tested, and the “PSMB2 reference mRNA level” value was 0.0111.
`O=C1C2CCN(CC2)C1(CO)CO` (90 µM) was tested, and the “PSMB2 reference mRNA level” value was 0.115.
`CCN(CC)CCO[C@H]1CC[C@@]2(C)C(=CC[C@@H]3[C@@H]2CC[C@]2(C)C(=O)CC[C@@H]32)C1` (33.3333 µM) was tested, and the “PSMB2 reference mRNA level” value was 0.278.
For `C[C@H](N)Cn1ccc2cc(F)c(Cl)cc21` [Ro 60-0175 fumarate] (33.3333 µM), the “PSMB2 reference mRNA level” value was 0.297.
With `CC1=NCCc2c1[nH]c1cc(O)ccc21` [Harmalol hydrochloride dihydrate] (24.4333 µM) the “PSMB2 reference mRNA level” value was 0.715.
With `CC1=C(O)C(=O)C=C2C1=CC=C1[C@@]2(C)CC[C@@]2(C)[C@@H]3C[C@](C)(C(=O)O)CC[C@]3(C)CC[C@]12C` [Celastrol] (3.33333 µM) the “PSMB2 reference mRNA level” value was 0.633.
For `CCCCCCCCCCCCCC(=O)O[C@@H]1[C@@H](C)[C@@]2(O)[C@@H](C=C(CO)C[C@]3(O)C(=O)C(C)=C[C@@H]23)[C@@H]2C(C)(C)[C@]12OC(C)=O` [Phorbol 12-myristate 13-acetate] (27.0333 µM), the “PSMB2 reference mRNA level” value was 0.829.
`O=[N+]([O-])/C=C/c1ccc2c(c1)OCO2` (3.7 µM) was tested, and the “PSMB2 reference mRNA level” value was 1.
`COc1ccc2c(c[n+](C)c3c4cc5c(cc4ccc23)OCO5)c1OC` (6.66667 µM) was tested, and the “PSMB2 reference mRNA level” value was 0.187.
